{
  "source": "PubChem BioAssay (Tox21)",
  "note": "Results filed as inconclusive are left out. Active and inactive are the calls of the source. Calls follow the shape of the dose curve; as a rule, active = well fitted activation curve with a large enough effect in the repeat runs; inconclusive = weak or mixed curves; inactive = flat fitted curve, though single readings scatter. Where a SMILES comes first, the peptide text is derived from it. [ ]: non-standard residue; d: D form. pGlu = O=C1CC[C@@H](C(=O)O)N1",
  "data": [
    {"assay": "Caspase-3/7 induction in HepG2 cells by small molecules, qHTS assay (AID 1346978); also: % is scaled to controls: 0 for no effect and ±100 for the full control effect; nearly all actives have a fitted effect of over 15% in size", "conditions": "HepG2 caspase-3/7 activation, Caspase-Glo luminescence, 17 h; series mostly up to 92.4 µM; caspase activation: at the top concentration", "source_text": "National Center for Advancing Translational Sciences [NCATS] NIH Chemical Genomics Center [NCGC] U.S. Environmental Protection Agency [EPA] National Institutes of Environmental Health Sciences [NIEHS] National Toxicology Program [NTP] Assay overview: Apoptosis is a process of programmed cell death and plays a central role in the development of multicellular organisms. It is a highly regulated process and induces cell death by activating caspases, which are the members of cysteine aspartic acid-specific protease (caspase) family. Caspases involved in apoptosis are classified by their mechanism of action as initiator caspases (caspase-2, -8, -9 and -10) and executioner caspases (caspase-3, -6, and -7). Inhibition of apoptosis results in number of cancers, autoimmune diseases, inflammatory diseases and viral infection. To identify small molecule compounds that induce apoptosis, a homogeneous, luminescent Caspase-Glo 3/7 assay was used. Wild type HepG2 cells were used to screen Tox21 libraries for identifying caspase-3/7 activity inducers.\nAssay Protocol Summary: HepG2 cells were dispensed at 2,000 per well in 5uL of culture medium into white solid bottom 1536-well plates (Corning Life Sciences, Corning, NY) using a Multidrop Combi (Thermo Scientific, Waltham, MA) dispenser. The assay plates were incubated at 37 C and 5% CO2 for 5hr, and then 23nL of compounds dissolved in DMSO and positive control were transferred using a Pintool station (Wako, San Diego, CA). The assay plates were incubated at 37C and 5% CO2 for 17hr. For caspase-3/7 activity read, 4uL of Caspase-Glo 3/7 reagent (Promega Corporation, Madison, WI) was added to each well of the assay plates using Flying Reagent Dispenser (FRD, Aurora Discovery, San Diego, CA) and incubated the assay plates at room temperature for 30min. The luminescence signal was quantified using a ViewLux plate reader (Perkin Elmer, Shelton, CT).", "values": [
      {"smiles": "CCN1CCOCC1", "caspase activation": "0.115% (inactive)"},
      {"smiles": "C=COCC1CCC(COC=C)CC1", "note": "(stereo not given)", "caspase activation": "-0.554% (inactive)"},
      {"smiles": "COc1cc(-c2ccc(=O)[nH]n2)ccc1OC(F)F", "caspase activation": "1.61% [at 42.5 µM] (inactive)"},
      {"smiles": "CCCC[N+](C)(CCCC)CCCC", "caspase activation": "0.84% (inactive)"},
      {"smiles": "CCN(Cc1ccccc1)c1ccccc1", "caspase activation": "0.182% (inactive)"},
      {"smiles": "CCCCN(CCC(=O)OCC)C(C)=O", "caspase activation": "0.0144% (inactive)"},
      {"smiles": "[K+]", "caspase activation": "-0.959% (inactive)"},
      {"smiles": "Nc1ccn([C@@H]2O[C@H](CO)[C@@H](O)C2O)c(=O)n1", "note": "(stereo not given in full)", "caspase activation": "-1.35% (inactive)"},
      {"smiles": "Cc1onc(-c2c(Cl)cccc2Cl)c1C(=O)Cl", "caspase activation": "-1.25% [at 42.5 µM] (inactive)"},
      {"smiles": "CC1=NN(c2cccc(S(=O)(=O)O)c2)C(=O)C1", "caspase activation": "1.34% (inactive)"},
      {"smiles": "CNC(=O)Nc1ccc(Cl)c(Cl)c1", "caspase activation": "-2.4% (inactive)"},
      {"smiles": "NC(CCC(=O)O)C(=O)O", "note": "(stereo not given)", "caspase activation": "0.193% (inactive)"},
      {"smiles": "NS(=O)(=O)Cc1noc2ccccc12", "caspase activation": "-0.497% [at 42.5 µM] (inactive)"},
      {"smiles": "O=C(O)c1cc(C(=O)O)cc(C(=O)O)c1", "caspase activation": "0.839% (inactive)"},
      {"smiles": "CCOC(=O)c1ccccc1", "caspase activation": "-1.32% (inactive)"},
      {"smiles": "CCOC(=O)C1=NOC(c2ccccc2)(c2ccccc2)C1", "caspase activation": "0.793% (inactive)"},
      {"smiles": "CCCOC(=O)CC", "caspase activation": "-1.36% (inactive)"},
      {"smiles": "OCCc1ccccn1", "caspase activation": "1.38% (inactive)"},
      {"smiles": "CCCCCCC1CCC(=O)O1", "note": "(stereo not given)", "caspase activation": "-2.7% (inactive)"},
      {"smiles": "CCCCCCCCCC[N+](C)(C)[O-]", "caspase activation": "1.1% (inactive)"},
      {"smiles": "C=CC(C)(CCC=C(C)C)OC(=O)CC", "note": "(stereo not given)", "caspase activation": "-0.848% (inactive)"},
      {"smiles": "NCCCC[C@H](N[C@@H](CCc1ccccc1)C(=O)O)C(=O)N1CCC[C@H]1C(=O)O", "caspase activation": "-0.901% [at 42.5 µM] (inactive)"},
      {"smiles": "CCCn1cc[n+](C)c1C", "caspase activation": "-1.75% (inactive)"},
      {"smiles": "CC[N+](CC)(CC)CCOc1cccc(OCC[N+](CC)(CC)CC)c1OCC[N+](CC)(CC)CC", "caspase activation": "0.749% [at 42.5 µM] (inactive)"},
      {"smiles": "Cc1ccnc(NS(=O)(=O)c2ccc(N)cc2)n1", "caspase activation": "-0.114% [at 42.5 µM] (inactive)"},
      {"smiles": "CCNC(=O)[C@@H]1CCCN1C(=O)[C@H](CCCN=C(N)N)NC(=O)[C@H](CC(C)C)NC(=O)CNC(=O)[C@H](Cc1ccc(O)cc1)NC(=O)[C@H](CO)NC(=O)[C@H](Cc1c[nH]c2ccccc12)NC(=O)[C@H](Cc1cnc[nH]1)NC(=O)[C@@H]1CCC(=O)N1", "note": "([pGlu]HWSYGLRP-NHEt)", "caspase activation": "-0.786% [at 42.5 µM] (inactive)"},
      {"smiles": "O=S(=O)(O)c1cc(O)c(O)c(S(=O)(=O)O)c1", "caspase activation": "0% (inactive)"},
      {"smiles": "COc1cc(C(=O)OC(COCCC(C)C)CN2CCOCC2)cc(OC)c1OC", "note": "(stereo not given)", "caspase activation": "0.273% [at 42.5 µM] (inactive)"},
      {"smiles": "O=C(O)CNC(=O)c1ccccc1", "caspase activation": "0.422% [at 42.5 µM] (inactive)"},
      {"smiles": "CN(C)C(=O)Oc1ccc[n+](C)c1", "caspase activation": "0.732% [at 42.5 µM] (inactive)"},
      {"smiles": "C=CCCCCCCCCC(=O)OCC", "caspase activation": "-0.768% (inactive)"},
      {"smiles": "CN1CCC(=C2c3ccccc3CCc3cccnc32)CC1", "caspase activation": "-0.983% [at 42.5 µM] (inactive)"},
      {"smiles": "CNCC(O)c1ccc(O)c(O)c1", "note": "(stereo not given)", "caspase activation": "0.0478% [at 42.5 µM] (inactive)"},
      {"smiles": "CC[N+](C)(CC)CCOC(=O)C1c2ccccc2Oc2ccccc21", "caspase activation": "0.0415% [at 42.5 µM] (inactive)"},
      {"smiles": "Cc1nc(C2CCCCC2)c(-c2ccc(S(N)(=O)=O)c(F)c2)o1", "caspase activation": "0.375% [at 42.5 µM] (inactive)"},
      {"smiles": "O=C(O)CCCC[P+](c1ccccc1)(c1ccccc1)c1ccccc1", "caspase activation": "0.502% [at 42.5 µM] (inactive)"},
      {"smiles": "CCCCCCCCCCCCSC", "caspase activation": "-1.27% (inactive)"},
      {"smiles": "CCCc1ncc(C[n+]2ccccc2C)c(N)n1", "caspase activation": "-0.0531% [at 42.5 µM] (inactive)"},
      {"smiles": "C[C@@H]1C[C@H]2[C@@H]3C[C@H](F)C4=CC(=O)C(Cl)=C[C@]4(C)[C@@]3(F)[C@@H](O)C[C@]2(C)[C@@]1(O)C(=O)CO", "caspase activation": "-1.99% [at 42.5 µM] (inactive)"},
      {"smiles": "CC1=CC(=O)[C@H]2C[C@@H]1C2(C)C", "caspase activation": "-0.0292% (inactive)"}
    ]}
  ]
}
